Source: PubChem BioAssay (NCI)
The panel holds about 83,000 compounds, 20% with a hit somewhere; the sample as a whole holds those more often.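 For each line, cells grew in 96-well plates with the test compound present at a single concentration for 48 hours.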 A number with no mark means an inactive call. The source made the active and inactive calls. The calls were made as follows: active = growth percent below 10; inactive = the rest.

system: IGROV1 ovarian; assay: NCI-60 one-dose screen, 48 h (100 = growth as untreated, 0 = no growth, -100 = all killed); details: 10 µM unless noted

Compound	growth
N#C/C(=C\c1cccc2cnccc12)n1nnc2cccc(F)c21	26.5%
O=C(S)CNC(=O)c1ccccc1	105%
CN(C)c1ccc2nc3ccc(=[N+](C)C)c([N+](=O)[O-])c-3sc2c1	20%
O=C1c2ccccc2NC(n2sc3ccccc3c2=O)N1c1ccccc1 (centres undefined)	96.5%
Cc1nc2ccccc2c(/C=C/c2ccccc2)c1C(=O)/C=C/c1ccc(C(F)(F)F)cc1	-72.4% (active)
CCOC(=O)c1nc(Nc2ccc(C(C)=O)cc2)sc1C	103%
Oc1ccc(Cl)cc1Cc1cc(Cl)cc(Cl)c1O	66%
COc1nc2ccc(C)cc2cc1-c1nc2c(cnn2-c2ccc(Br)cc2)c(=O)[nH]1	38.4%
CC(=O)OC[C@H]1OC(Sc2sc(C(=O)c3ccc(Cl)cc3)c(N)c2-c2nc3ccccc3s2)[C@H](OC(C)=O)[C@@H](OC(C)=O)[C@@H]1OC(C)=O (some centres undefined)	70.9%
COc1cc(/C=C/C(=O)/C=C/c2cc(OC)c3c(c2OC)OCO3)c(OC)c2c1OCO2	29.8%
COc1c(B(O)O)cc(C)cc1-c1nc2ccc3[nH]ncc3c2c2c1CCCC2	60.8%
CCCCCCN(CCCCCC)c1ccc(/C=C2/SC(=O)NC2=O)c(C)c1	83.6%
COC(=O)c1ccc2[nH]c(O)c(C(=Nc3ccc(N(C)C(=O)CN4CCN(C)CC4)cc3)c3ccccc3)c2c1	10.2%
CCOC(=O)CC1C(COC(=O)NC)OC(n2cnc3c(NC(=O)Nc4ccccc4)ncnc32)C1O[Si](C)(C)C(C)(C)C (centres undefined)	49.1%
